# Rows were chosen to be rich in hits. Some 2.4% of all compounds tested hit in one or more screens of this group.
# Pol kappa inh-1: DNA polymerase kappa (human) inhibition; Q9UBT6; 400,000 tested, 0.53% active; Potency, µM (titrated, usually from 107 µM), without a hit: top-dose activity, negative = inhibition, actives largely listed as inhibitors; purified Pol kappa, fluorescent DNA synthesis assay, 10 min; note: potency is the fitted concentration of half-maximal effect; % is set by controls: 0 for no effect and ±100 for the full control effect
#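 Readout: fluorescence, taken kinetically at 0 and 10 min. Conditions: 10 nM Pol kappa, 15 min RT compound preincubation, 50 nM substrate final. Controls: enzyme-free buffer wells.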
# Pol beta inh: DNA polymerase beta (human) inhibition. P06746. Pol beta primer extension/strand displacement, fluorescence kinetic. Potency, µM (top dose mostly 114 µM), inactives show top-dose activity change, negative = inhibition, hits mostly inhibitors. 340,000 tested, 1.3% active. AID 485314; note: potency is the fitted concentration of half-maximal effect; % is set by controls: 0 for no effect and ±100 for the full control effect
#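 Pol beta (10 nM) was preincubated with compound for 15 min at room temperature. The reaction was then started with 50 nM substrate and read immediately and after a further 10 min at room temperature.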
# Pol eta inh-1: blocks human DNA polymerase eta activity; Q9Y253; recombinant Pol eta, fluorescent DNA replication assay; Potency, µM (top dose mostly 114 µM), for inactives: at the top dose activity change, negative = inhibition, most hits filed as inhibitors; 390,000 tested, 1.2% active; note: potency is the fitted concentration of half-maximal effect; % is set by controls: 0 for no effect and ±100 for the full control effect
#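 Fluorescent replication assay: 50 nM final substrate added after a 15 min room-temperature compound preincubation with 10 nM enzyme. Signal taken at 0 min and again at 10 min.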
# FEN1 inh-1: human FEN1 inhibition | Recombinant FEN1 flap cleavage, fluorescence, 15 min | Potency, µM (doses to about 114 µM), without a hit: at the highest dose activity change, negative = inhibition, actives largely listed as inhibitors | AID 588795 | P39748 | 390,000 tested, 0.35% active; note: potency is the fitted concentration of half-maximal effect; % is set by controls: 0 for no effect and ±100 for the full control effect; nearly all actives have a fitted effect of over 65% in size
#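 Compounds are tested as a concentration series against 10 nM FEN1; after a 15 min room-temperature preincubation, 50 nM substrate starts cleavage, with plate reads at 0 and 15 min. Normalized responses are fitted by a Hill equation.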
# Pol iota inh: DNA polymerase iota (human) inhibition; Q9UNA4; Pol iota fluorescent replication assay, 10 min; Potency, µM (highest dose often 115 µM), without a hit: at the top dose activity, negative = inhibition, usual class: inhibitors; 390,000 tested, 1% active; note: potency is the fitted concentration of half-maximal effect
# Target sequence (Q9UNA4 whole entry, looked up): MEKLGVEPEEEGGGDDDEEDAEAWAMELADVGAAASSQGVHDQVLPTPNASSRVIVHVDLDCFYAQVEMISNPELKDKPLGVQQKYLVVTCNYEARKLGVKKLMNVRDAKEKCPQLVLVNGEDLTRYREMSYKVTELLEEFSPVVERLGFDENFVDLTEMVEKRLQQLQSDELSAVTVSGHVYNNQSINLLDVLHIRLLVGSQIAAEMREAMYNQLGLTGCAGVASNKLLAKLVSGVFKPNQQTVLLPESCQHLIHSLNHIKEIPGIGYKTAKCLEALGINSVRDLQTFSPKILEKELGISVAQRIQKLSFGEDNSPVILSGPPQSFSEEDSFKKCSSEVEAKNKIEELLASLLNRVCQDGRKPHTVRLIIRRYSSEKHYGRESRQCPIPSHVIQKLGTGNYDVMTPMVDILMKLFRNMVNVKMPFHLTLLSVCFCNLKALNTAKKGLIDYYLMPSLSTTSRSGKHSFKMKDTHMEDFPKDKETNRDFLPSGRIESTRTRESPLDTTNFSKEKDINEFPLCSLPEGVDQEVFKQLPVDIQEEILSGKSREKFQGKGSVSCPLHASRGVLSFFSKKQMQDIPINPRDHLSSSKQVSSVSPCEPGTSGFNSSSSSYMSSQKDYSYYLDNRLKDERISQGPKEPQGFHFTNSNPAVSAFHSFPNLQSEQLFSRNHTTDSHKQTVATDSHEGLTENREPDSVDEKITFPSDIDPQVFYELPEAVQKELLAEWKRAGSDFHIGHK
#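 Fluorescent replication assay read twice, at 0 min and 10 min after adding 50 nM (final) substrate. Enzyme (10 nM) and compounds were first incubated 15 min at room temperature; enzyme-free buffer wells were negative controls.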
# WRN helicase inh-1: WRN helicase (human) inhibition. Q14191. WRN helicase unwinding, fluorescent forked duplex, kinetic. AID 651768. 360,000 tested, 0.46% active. Potency, µM (series often up to 114 µM), inactives show at the highest dose activity change, negative = inhibition, actives largely listed as inhibitors; note: potency is the fitted concentration of half-maximal effect; % is set by controls: 0 for no effect and ±100 for the full control effect; nearly all actives have a fitted effect of over 55% in size
#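 Fluorescence dequenching readout, ex 525 nm/em 598 nm, kinetic mode: forked duplex DNA (100 nM final) with adjacent fluorophore and quencher unwound by WRN (20 nM final) with 2 mM ATP. Compound preincubation 15 min, room temperature.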
# BAZ2B inh: inhibits human BAZ2B bromodomain, hit validation. shares compounds with Pol kappa inh-1. AlphaScreen BAZ2B / biotin-H3K14Ac peptide displacement. Potency, µM, usual class: inhibitors. 25 tested, 100% active; calls by dose curve
# BAZ2B bead ctr: AlphaScreen signal interference, BAZ2B hit counter-screen; Potency, µM (series often up to 57.1 µM), for inactives: at the top dose activity change, negative = inhibition, most hits filed as inhibitors; 25 tested, under 10 active; AID 588859; shares compounds with Pol kappa inh-1; AlphaScreen biotin-His6 peptide bead counterscreen, signal decrease;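 active = clear concentration-dependent signal drop in the bead assay lacking the target, so a primary-screen artifact; inconclusive = weak, partial or single-dose response; inactive = no response, so a real primary hit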
# PGK validate: blocks T. brucei phosphoglycerate kinase. shares compounds with Pol kappa inh-1. TbPGK coupled GAPDH assay, Kinase-Glo luminescence. Potency, µM (series often up to 57.5 µM), inactives show top-dose activity change, negative = inhibition, hits mostly inhibitors. 500 tested, 79% active. AID 686980; note: potency is the fitted concentration of half-maximal effect; % is set by controls: 0 for no effect and ±100 for the full control effect; nearly all actives have a fitted effect of over 65% in size
# POLI cherry-pick: Human Pol iota inhibitor confirmatory assay; Potency, µM, hits mostly inhibitors; AID 720496; 1,500 tested, 77% active; Pol iota primer extension, TAMRA/BHQ fluorescence; shares compounds with Pol kappa inh-1; note: potency is the fitted concentration of half-maximal effect
# Pol kappa inh-2: confirmation of human DNA polymerase kappa inhibitors; purified Pol-kappa, fluorescent strand-displacement substrate; AID 720501; Potency, µM, most hits filed as inhibitors; shares compounds with Pol eta inh-1; 920 tested, 76% active; note: potency is the fitted concentration of half-maximal effect
# Pol eta inh-2: confirmation of human DNA polymerase eta inhibitors | shares compounds with Pol eta inh-1 | Pol eta primer extension, TAMRA/BHQ fluorescence, 10 min | Potency, µM, most hits filed as inhibitors | 2,600 tested, 64% active; note: potency is the fitted concentration of half-maximal effect
# FEN1 inh-2: FEN1 inhibition, cherry-pick retest. shares compounds with FEN1 inh-1. FEN1 flap cleavage, TAMRA/BHQ2 fluorogenic DNA substrate. Potency, µM, actives largely listed as inhibitors. 880 tested, 79% active. AID 720498; note: potency is the fitted concentration of half-maximal effect; nearly all actives have a fitted effect of over 60% in size
# WRN helicase inh-2: confirmation of human WRN helicase inhibitors. 610 tested, 63% active. shares compounds with WRN helicase inh-1. Potency, µM (series often up to 57.1 µM), for the others: top-dose activity, negative = inhibition, actives largely listed as inhibitors. WRN helicase DNA unwinding, fluorescence kinetic; note: potency is the fitted concentration of half-maximal effect; nearly all actives have a fitted effect of over 65% in size
# TO displacement: counter-screen for WRN helicase inhibitors: DNA binding; Potency, µM (highest dose often 57.1 µM), inactives show top-dose activity change, negative = inhibition, most hits filed as inhibitors; shares compounds with WRN helicase inh-1; thiazole orange DNA binding displacement, fluorescence; AID 720499; 610 tested, 10% active;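 note: drop in dye fluorescence marks compound binding to DNA; potency is the fitted concentration of half-maximal effect; % is set by controls: 0 for no effect and ±100 for the full control effect; nearly all actives have a fitted effect of over 60% in size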
# BLM counter: blocks human BLM helicase in WRN counterscreen | shares compounds with WRN helicase inh-1 | Recombinant BLM helicase DNA unwinding, red fluorescence | Potency, µM (top dose mostly 57.1 µM), inactives show at the highest dose activity change, negative = inhibition, hits mostly inhibitors | 610 tested, 60% active; note: potency is the fitted concentration of half-maximal effect; nearly all actives have a fitted effect of over 60% in size
# Active calls of the source: *; i = inactive; ? = inconclusive; . = no result given; [ ] = remark or other dose. Unless noted, calls come from the whole dose curve; as a rule, active = well fitted curve in the direction sought with a large enough effect; inconclusive = small, poorly fitted or top-dose-only effect, or another doubt; inactive = no such curve, though single readings can be large; an effect the other way counts as inactive or inconclusive.
SMILES,Pol kappa inh-1,Pol beta inh,Pol eta inh-1,FEN1 inh-1,Pol iota inh,WRN helicase inh-1,POLI cherry-pick,Pol kappa inh-2,Pol eta inh-2,FEN1 inh-2,WRN helicase inh-2,TO displacement,BLM counter,others
CCCCn1c(NS(=O)(=O)c2ccccc2)c(C(=O)OCC)c2nc3ccccc3nc21,-18.2%,-13.1%,?,-5.8%,34.1%,-34.8%,.,.,.,.,.,.,.,
COC1C(O)C(C)OC(OC2C(Oc3cccc4c(O)c5c(=O)oc6ccc(C)c7c(=O)oc(c34)c5c67)OC(C)C(O)C2O)C1O (centres undefined),?,.,10µM*,1.78µM*,?,?,21.2*,4.23*,42.6*,6.01*,19.2µM*,?,63.3%,
CN[C@H](CC(C)C)C(=O)N[C@H]1C(=O)N[C@@H](CC(N)=O)C(=O)N[C@@H]2C(=O)N[C@H]3C(=O)N[C@H](C(=O)N[C@H](C(=O)O)c4cc(O)cc(O)c4-c4cc3ccc4O)[C@H](O)c3ccc(c(Cl)c3)Oc3cc2cc(c3O[C@@H]2O[C@H](CO)[C@@H](O)[C@H](O)[C@@H]2O[C@H]2C[C@](C)(N)[C@H](O)[C@H](C)O2)Oc2ccc(cc2Cl)[C@H]1O,0.3%[60.1 µM],.,.,?,.,.,.,.,.,.,.,.,.,
O=C(Nc1ccc2oc(-c3cccnc3)nc2c1)c1ccc(-c2cccc(Cl)c2)o1,-17.2%,?,70.8µM*,?,-7.1%,.,42.3*,.,75.7*,.,19.2µM*,13.7%,6.81µM*,
Cc1cc(/C=C2\C(=O)NC(=O)N(Cc3ccccc3)C2=O)c(C)n1-c1ccc(Cl)c(C(=O)O)c1,17.8µM*,3.55µM*,1.78µM*,79.4µM*,8.91µM*,28.2µM*,23.8*,23.8*,21.3*,?,6.81µM*,-11.9%,1.92µM*,PGK validate=6.51µM*
O=C1NC(=O)N(Cc2ccco2)C(=O)/C1=C/C=C/c1ccco1,14.1µM*,?,3.98µM*,25.1µM*,?,20µM*,6.7*,.,4.78*,42.6*,10.8µM*,-7.5%,6.07µM*,
CCN1/C(=C/C=C/C2=[N+](CC)c3ccccc3C2(C)C)C(C)(C)c2ccccc21,.,.,31.6µM*,.,.,4.74µM*,37.7*,67*,67.5*,67.5*,21.5µM*,i,21.5µM*,
C=CCN1C(=O)NC(=O)/C(=C/c2ccc(OC)c(CSc3ccccn3)c2)C1=O,-11.1%,5.1%,?,-13.2%,11.3%,?,.,.,.,.,.,.,.,
O=C(CO)[C@@H](O)C(O)[C@@H](O)CO (some centres undefined),14.3%[60.1 µM],.,.,.,.,.,.,.,.,.,.,.,.,
CSc1nc(N)c(N=Nc2ccc([As](=O)(O)O)cc2)c(=O)[nH]1,-24.0%,35.5µM*,50.1µM*,8.1%,8.91µM*,-17.5%[11.6 µM],42.3*,.,75.7*,75.7*,.,.,.,
COc1cccc(N=Nc2c(O)[nH]c(=S)[nH]c2=O)c1,0.0%,0.5%,-9.9%,-21.3%,?,-13.5%,.,.,.,.,.,.,.,
Cc1cccc(N2C(=O)/C(=C/c3ccc(N4CCN(C)CC4)o3)C(=O)NC2=S)c1C,?,-1.8%,20µM*,-15.1%,?,31.6µM*,59.7*,8.44*,30.1*,84.9*,.,.,.,
CCCCC/C=C\C/C=C\C/C=C\C/C=C\CCCC(=O)Nc1ccc(O)cc1,-20.6%[19.4 µM],-6.8%,.,.,.,.,.,.,.,.,.,.,.,
COc1cccc(OC)c1-c1nn2c(-c3n[nH]c4c3CCC4)nnc2s1,79.4µM*,.,.,?,5.01µM*,.,?,.,?,?,?,?,?,
CN1C(=O)/C(=C/C=C/c2ccco2)C(=O)NC1=S,25.1µM*,?,5.62µM*,20µM*,10µM*,35.5µM*,.,.,.,.,15.2µM*,30.6%,8.57µM*,PGK validate=5.17µM*
O=C1c2ccccc2-c2cc3ccccc3cc21,-15.7%,.,-17.4%,?,8.4%,8.8%,.,.,.,.,.,.,.,
Cc1ccc(/C=C2\C(=O)NC(=O)N(CCc3ccc(F)cc3)C2=O)o1,-30.7%,-11.4%,-13.9%,?,?,-35.8%,.,.,.,.,.,.,.,
Cn1cccc1/C=C1\C(=O)NC(=O)N(Cc2ccco2)C1=O,22.4µM*,14.1µM*,10µM*,?,7.94µM*,39.8µM*,16.8*,.,16.9*,.,19.2µM*,-7.8%,8.57µM*,
COc1ccc(CN2C(=O)NC(=O)/C(=C/c3ccoc3)C2=O)cc1,20µM*,10µM*,20µM*,22.4µM*,10µM*,39.8µM*,18.9*,.,26.9*,75.7*,7.64µM*,-2.6%,2.41µM*,PGK validate=4.61µM*
CCN(C[C@H]1N[C@@](CC)(C(=O)OC)[C@H]2C(=O)N(Cc3ccccc3)C(=O)[C@@H]12)C(=O)Nc1ccc(Cl)cc1,10.4%,.,-16.7%,-3.8%,38.1%,2.8%,.,.,.,.,.,.,.,
CN1C(=O)NC(=O)/C(=C/c2ccc([N+](=O)[O-])o2)C1=O,22.4µM*,31.6µM*,3.55µM*,25.1µM*,?,?,5.97*,.,4.26*,33.8*,.,.,.,PGK validate=2.59µM*
CC(C)C1C(=O)O[C@@H]2CCN3CC=C(COC(=O)[C@](C)(O)[C@]1(C)O)[C@H]23 (some centres undefined),17.8%[60.1 µM],.,.,.,.,.,.,.,.,.,.,.,.,
